Among the data in PubChem BioAssay (EPA / NIEHS) are outcome and AC50 values, retold here.

SMILES strings stand for the structures. Inconclusive results are not listed. Calls of active or inactive are those of the source. How the source made its calls: active means hit-call score of the fitted dose curve at least 0.9, where 1 is the maximum; inconclusive means response in the unintended direction; inactive means score below 0.9.

The nature of the assay: ATG_XTT_Cytotoxicity: Cytotoxicity Assessment in the Attagene TRANS-FACTORIAL HepG2 Assay (AID 2283584).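 On AC50: cells exposed to compound for 24 h before reading.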 How it is done: ATG_XTT_Cytotoxicity is a cell-based, single-readout assay that uses HepG2, a human liver cell line, with measurements taken at 24 hours after chemical dosing in a 24-well plate.ATG_XTT_Cytotoxicity is one of one assay component(s) measured or calculated from the ATG_XTT_Cytotoxicity assay. It is designed to make measurements of cell number, a form of viability reporter, as detected with […] signals by XTT cytotoxicity assay technology.Data from the assay component ATG_XTT_Cytotoxicity was analyzed into 1 assay endpoint. This assay endpoint, ATG_XTT_Cytotoxicity, was analyzed in the positive analysis fitting direction relative to DMSO as the negative control and baseline of activity. Using a type of viability reporter, loss-of-signal activity can be used to understand changes in the viability. Furthermore, this assay endpoint can be referred to as a primary readout, because the performed assay has only produced 1 assay endpoint. To generalize the intended target to other relatable targets, this assay endpoint is annotated to the cell cycle intended target family, where the subfamily is cytotoxicity.
Human liver HepG2 cells are transiently transfected with multiple reporter transcription units (MRTUs) in 6-well plates using FuGene 6 reagent (Roche; 3 ml FuGene/1 mg DNA). The MRTU constructs are regulated by a cis-regulating element (promoter). […] A major difference between the CIS and TRANS system is that in CIS activities of endogenous TFs are measured, whereas the TRANS assay evaluates changes in activities of exogenous, chimeric NR-Gal4 proteins. […] At the end of 24 hour incubation, total RNA was isolated using TriZol reagent (Invitrogen). The isolated RNA is then reverse-transcribed using oligo(dT) primer and Mo-MLV reverse transcriptase (Invitrogen) with DNAse I (Ambion) treatment for 30 min. The one-tenth of the produced cDNA was amplified by PCR using Taq DNA polymerase (Invitrogen) and two reporter sequence-specific primers. The PCR products were fluorescently labeled by primer extension with 6-arboxyfluorescein (6-FAM) 5'-labeled reporter sequence-specific primer (2 min at 95 C, 20 s at 68 C and 10 min at 72 C) and these products were digested with 5U of HpaI (New England Biolabs) for 2h at 37 C. The fragments were purified using Qiaquick PCR columns (Qiagen), analyzed on an ABI 3130xL genetic analyzer (Applied Biosystems) with peak positions identified by using a set of X-rhodamine (ROX)-labeled MapMarker1000 molecular weight standards (BioVentures). The raw capillary electrophoresis data was processed using Attagraph software (Attagene).
On to `CCCCCCCCCCCCCCCC(=O)OCC`, for which the compound was classed as inactive. `OCCCS`: the result was inactive. `CNC(=S)N(C)C`: the call was inactive. The same measure, in the same setting: the same measure for `Cc1ccc(C2OC[C@@H]3OC(c4ccc(C)cc4)O[C@H]([C@H](O)CO)[C@@H]3O2)cc1` (stereo not given in full): “inactive”. Take `Cc1cccc(N(C)C(=S)Oc2ccc3ccccc3c2)c1`: the call was inactive. Same read-out and setting: as for `O=S(=O)(O)c1ccc2cc(O)c(S(=O)(=O)O)cc2c1`, the entry is “inactive”; as for `CCCCCC/C=C/C=O`, “inactive”. For the compound `CCN(CC)c1ccc(C(=O)c2ccccc2C(=O)O)c(O)c1`, the compound was called inactive. What is called AC50 is the concentration at which the activity in the assay is half-maximal. Turning to `Oc1ccc(Cl)cc1Cc1cc(Cl)ccc1O`, the AC50 was 27 µM (active). Regarding `O=C(O)c1ccccc1Nc1cccc(C(F)(F)F)c1`, the result was inactive. As to `CC(C)CCCCCOC(=O)CCS`, the result was inactive. As to `[Cl][In]([Cl])[Cl]`, the compound was called inactive. Turning to `CCCCOCCOC(=O)COc1nc(Cl)c(Cl)cc1Cl`, the call was inactive. Take `NCCCN1CCN(CCCN)CC1`: the result was inactive. As to `CC(=O)Oc1ccc(C)cc1`, the compound was called inactive. For `O=C(Nc1cccc(C(F)(F)F)c1)c1cc(Br)cc(Br)c1O`, the compound was classed as inactive.

With `Nc1ncn([C@@H]2O[C@H](CO)[C@@H](O)[C@H]2O)c(=O)n1`, the call was inactive. In the case of `COc1cc(NC(=O)CC(C)=O)c(OC)cc1Cl`, the compound was called inactive. For the compound `CC(=O)OCC(C)OC(C)=O` (stereo not given), the result was inactive.

Turning to `Nc1ccc(Oc2ccc(N)c(N)c2)cc1`, the result was inactive. On the same count and under the same terms, as for `Cc1cc(C)c(C)c(O)c1`, the entry is “inactive”; as for `CC(=O)Nc1ccc2c(c1)Cc1cc(NC(C)=O)ccc1-2`, “inactive”; as for `COc1ccc([C@@H]2CC(=O)c3c(O)cc(O[C@@H]4O[C@H](CO[C@@H]5O[C@@H](C)[C@H](O)[C@@H](O)[C@H]5O)[C@@H](O)[C@H](O)[C@H]4O)cc3O2)cc1OC`, “inactive”. Regarding `CO[Si](CCC1CCC2OC2C1)(OC)OC` (stereo not given), the call was inactive. The same measure, in the same setting: the same measure for `O=Cc1ccc(CO)o1`: “inactive”; for `O=[N+]([O-])c1ccc(CO)cc1`: “inactive”; for `Cn1c(=O)[nH]c2ncn(C)c2c1=O`: “inactive”.

For `CCCCCCCCc1ccc(Nc2ccc(CCCCCCCC)cc2)cc1`, the result was inactive. Take `C=CC(=O)OCCC(=O)O`: the call was inactive. In the case of `O=C(O)Cc1c(Cl)ccc(Cl)c1Cl`, the compound was classed as inactive. Still for that read-out and setting: the same measure for `CCCCCCOC(=O)C(C)CC` (stereo not given): “inactive”; for `CCCCCCCC/C=C\CCCCCCCC(=O)O`: “inactive”; for `CC(CC=O)c1ccccc1` (stereo not given): “inactive”. As to `O=C(O)c1cc(Cl)cc([N+](=O)[O-])c1Cl`, the compound was called inactive. As for `CCCCCCCCCCCSCC(=O)O`, the result was inactive. As to `NC(=O)NNC(N)=O`, the compound was called inactive. As for `CCC(CC)C(=O)O`, the outcome was inactive. Still for that read-out and setting: the same measure for `C/C=C\C/C=C/CCCCCCCCOC(C)=O`: “inactive”. Consider `Nc1ccc(N)c(Cl)c1`, for which the outcome was inactive. Take `CCCCCCCCCCOC(C)=O`: the call was inactive.
